Here are results for 40 molecules from PubChem BioAssay (NCATS).

Inconclusive results are not listed. Unmarked numbers belong to inactive results. The source made the active and inactive calls. The call rests on the fitted dose curve; in most records, active means well fitted inhibition curve with a large enough effect; inconclusive means small, poorly fitted or top-dose-only effect; inactive means flat fitted curve, though single readings scatter.
Potency means the concentration at half of the fitted maximal effect.

A short description of this assay: BET inhibitor-based combinations targeting novel dependencies in MECOM-rearranged (r) AML: AML-191 cell line (AID 2202236; further: nearly all actives have a fitted effect of over 35% in size;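 on viability (% of control): plate controls were vehicle wells for no effect and wells without cells for full effect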). The conditions noted are these: AML-191 viability, CellTiter-Glo luminescence, 48 h; series mostly up to 46 µM; viability (% of control): at the top concentration. An excerpt:
Ecotropic viral insertion site 1 (EVI1) is located on chromosome 3q26.2 as part of the MECOM (MDS and EVI1 complex) locus. Under normal hematopoiesis, EVI1 is a regulator of hematopoietic stem cell maintenance and self-renewal and EVI1 levels decrease as the cells differentiate. In approximately 5-10% of de novo acute myeloid leukemia (AML) EVI1 is aberrantly expressed, including Chromosomal inv(3)(q21;q26.2) or t(3;3)(q21;q26.2) alterations (MECOM-r) that account for about 50% of AML with EVI1 overexpression 31. AMLs with high levels of EVI1 have a poor prognosis and an overall survival time averaging between 10-14 months. EVI1 overexpression confers resistance in leukemia cells, highlighting the need to develop new targeted therapies for EVI1 overexpressing AMLs.
Here, we performed an unbiased chemical drug screening by evaluating the single agent activity of a collection of 2,480 oncology-focused, approved and investigational drugs (NCATS Mechanism Interrogation Plates, MIPE v5.0) against a panel of seven AML cell lines. These included four MECOM-r cell-lines (AML-191, AML-194, UCSD-AML1 and HNT-34) and three non-MECOM-r AMLs (MV4-11, OCI-AML3 and SET-2). Exploiting the mechanistic redundancy built in the library, we identified target-level sensitivities in MECOM-r AML cells and relative activity as compared to other AML subtypes.
A collection of 2480 mechanistically annotated dugs (MIPE v5.0) was used to screen four 3q26.2 rearranged AML cell lines and three non-3q26.2 rearranged AML cell lines. This library purposely exploits redundancy by including multiple inhibitors of key onco-targets, while simultaneously encompassing mechanistic diversity, targeting more than 800 distinct mechanisms of action. Briefly, cells were seeded in 5 uL of growth media using a Multidrop Combi dispenser into 1536 well white polystyrene tissue culture treated plates (Corning) at a density of 500cells/well. For each cell-line, for each of the 2480 drugs in MIPE v5.0 library, an 11-point dose curve was generated via a 1536 pin-tool. Plates were incubated for 48 hr at standard incubator conditions, covered by a stainless steel gasketed lid to prevent evaporation. Cell viability was determined by luminescence based, Cell Titer Glo assay (Promega). In detail, 3 uL of Cell Titer Glo were added to each well and plates were incubated at room temperature for 15 min with a stainless-steel lid in place. Luminescence readings were taken using a Viewlux (PerkinElmer) with a 2 s exposure time per plate. Compound dose-response curves were normalized to DMSO and empty well controls on each plate. Quantitative drug activity data from dose-response curves was determined utilizing area Under the Curve (AUC) and Z-transformed AUC (Z-AUC, a mean-centering transformation applied to each individual cell-line screened).
In general terms: ATP-based viability assays read luminescence as a measure of living cells.
On to `COc1ccc(-n2nc(C(N)=O)c3c2C(=O)N(c2ccc(N4CCCCC4=O)cc2)CC3)cc1`, for which the “viability (% of control)” value was 84.8%. Consider `O=C1C(Cl)=C(NCCN2CCOCC2)C(=O)c2ncccc21`, for which the Potency is 7420 nM (active). Take `CC(C)[C@H](C(=O)Nc1ccc(C(=O)NO)cc1)c1ccccc1`: the Potency was 662 nM (active). In the case of `NC(=O)Nc1sc(-c2ccc(F)cc2)cc1C(N)=O`, the Potency was 1860 nM (active). Turning to `C=CC(=O)Nc1cccc(Nc2nc(Nc3ccc(OCCOC)cc3)ncc2F)c1`, the Potency is 8330 nM (active).

On to `O=C1CN2Cc3c(ccc(Cl)c3Cl)N=C2N1`, for which the “viability (% of control)” value is 107%. Turning to `CC1CCN(c2cc(N3CCN(C)CC3)ccc2NC(=O)c2cc(C#N)c[nH]2)CC1`, the Potency was 20900 nM (active).

`O=c1[nH]nc(Sc2ncc([N+](=O)[O-])s2)n1-c1ccc2c(c1)OCCO2`: the Potency was 3320 nM (active). As to `CC[C@@H]1C(=O)N(C)c2cnc(Nc3ccc(C(=O)NC4CCN(C)CC4)cc3OC)nc2N1C1CCCC1`, the Potency was 166 nM (active).

In the case of `CCN(CC)CCCCNc1ncc2cc(-c3cc(OC)cc(OC)c3)c(NC(=O)NC(C)(C)C)nc2n1`, the Potency is 18600 nM (active).

Regarding `N[C@@H](Cc1ccc(O)c(O)c1)C(=O)O`, the “viability (% of control)” value was 108%. `CN1CCN(c2ccc(-c3cccc(CN4CCOCC4)c3)cc2NC(=O)c2c[nH]c(=O)cc2C(F)(F)F)CC1`: the “viability (% of control)” value was 96.2%.

On to `O=C(Nc1cc(C(F)(F)F)cc(C(F)(F)F)c1)c1cc(Cl)ccc1O`, for which the Potency was 1180 nM (active). As to `COc1cc(C(=O)NC2CCN(C)CC2)c(F)cc1Nc1ncc2c(n1)N(C1CCCC1)CC(F)(F)C(=O)N2C`, the Potency is 118 nM (active). In the case of `C=CC(=O)Nc1cc(Nc2nccc(-c3cn(C)c4ccccc34)n2)c(OC)cc1N(C)CCN(C)C`, the Potency is 8330 nM (active). For `CC(C)Oc1cc(Nc2nc(N[C@@H](C)c3ccc(F)cn3)ncc2Cl)[nH]n1`, the Potency is 417 nM (active). Regarding `Cc1n[nH]c(C)c1Cc1sc2c(c1C(=O)N1C[C@H](O)CO1)c(=O)n(C)c(=O)n2CC(C)C`, the “viability (% of control)” value is 109%. Take `CC1c2ccccc2CN1NC(=O)c1ccc(Cl)c(S(N)(=O)=O)c1` (stereo not given): the “viability (% of control)” value is 107%.

Regarding `Cc1cccc(Oc2cnc(=O)[nH]c2)c1`, the “viability (% of control)” value was 103%. Regarding `O=S(=O)(c1cccc2c(I)cccc12)N1CCCNCC1`, the “viability (% of control)” value was 93.6%. As to `c1ccc2c(CCNc3ccc(Nc4ccncc4)cc3)c[nH]c2c1`, the Potency is 10500 nM (active).

For `COc1ccc(-n2c(SCCCN3C(=O)c4cccc5cccc(c45)C3=O)nnc2-c2ccncc2)cc1`, the “viability (% of control)” value was 99.2%. With `CN(C)c1nc(N(C)C)nc(N(C)C)n1`, the “viability (% of control)” value was 110%.

Consider `OCCN1C[C@H](O)[C@@H](O)[C@H](O)[C@H]1CO`, for which the “viability (% of control)” value was 108%.

For `O=c1[nH]c(=O)n(C2CCCO2)cc1F` (stereo not given), the “viability (% of control)” value is 104%.

Regarding `C=CCn1c(=O)c2cnc(Nc3ccc(N4CCN(C)CC4)cc3)nc2n1-c1cccc(C(C)(C)O)n1`, the Potency is 742 nM (active). In the case of `O=C(Nc1ccc(OC(F)(F)F)cc1)c1sccc1NCc1ccnc2ccccc12`, the Potency was 8330 nM (active). On to `CC(C)C[C@H](NC(=O)[C@H](CCc1ccccc1)NC(=O)CN1CCOCC1)C(=O)N[C@@H](Cc1ccccc1)C(=O)N[C@@H](CC(C)C)C(=O)[C@@]1(C)CO1`, for which the Potency is 52.5 nM (active). `CC(C)(C#N)c1cc(Cn2cncn2)cc(C(C)(C)C#N)c1`: the “viability (% of control)” value was 103%.

With `Nc1nc(Cl)nc2c1ncn2[C@H]1C[C@H](O)[C@@H](CO)O1`, the Potency was 83.3 nM (active). In the case of `Cc1coc2c1C(=O)C(=O)c1c-2ccc2c1CCCC2(C)C`, the “viability (% of control)” value was 87.8%.

Turning to `FC(F)(F)c1ccc(Nc2nc(-c3c(C(F)(F)F)nc4ccccn34)cs2)cc1`, the Potency was 296 nM (active). Consider `CC(C)[C@@H](CS(=O)(=O)C(C)C)N1C(=O)[C@@](C)(CC(=O)O)C[C@H](c2cccc(Cl)c2)[C@H]1c1ccc(Cl)cc1`, for which the Potency is 2350 nM (active).

As to `CN(C)c1ccc(C(=C2C=CC(=[N+](C)C)C=C2)c2ccc(N(C)C)cc2)cc1`, the Potency was 1180 nM (active). As to `Cn1c(=O)n(-c2ccc(C(C)(C)C#N)cc2)c2c3cc(-c4cnc5ccccc5c4)ccc3ncc21`, the Potency was 42.8 nM (active). For `COc1ccccc1OCC(O)CN1CCN(CC(=O)Nc2c(C)cccc2C)CC1` (stereo not given), the “viability (% of control)” value was 99.5%. As for `COc1ccccc1[C@H](c1cccc2ccccc12)[C@@](C)(C#N)C(=O)N1CCC(c2cccc(C(F)(F)F)c2)CC1`, the “viability (% of control)” value is 87.3%. As to `CC(Oc1ccc(O)cc1)(P(=O)(O)O)P(=O)(O)O`, the “viability (% of control)” value is 108%. The same measure, in the same setting: as for `NCCOc1cc(C(=O)Nc2cc(OCCN)c3ccccc3n2)nc(C(=O)Nc2cc(OCCN)c3ccccc3n2)c1`, the figure is 89.3%. With `CN(C)C/C=C/C(=O)Nc1ccc(C(=O)Nc2cccc(Nc3ncc(Cl)c(-c4c[nH]c5ccccc45)n3)c2)cc1`, the Potency was 235 nM (active).
